Test [1] is described as follows: NCI Yeast Anticancer Drug Screen. Data for the rad50 strain (AID 155).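 Also: 0% = growth of vehicle-only cultures of the same strain.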 The note with it: S. cerevisiae rad50 strain growth inhibition, stronger effect = higher value. The method, boiled down:
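Genetically altered yeast (DNA repair pathway); compound treatment; growth inhibition vs vehicle ctrl.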

A short description of test [2]: NCI Yeast Anticancer Drug Screen. Data for the mec2-1 strain (AID 157). The note with it: S. cerevisiae mec2-1 strain, stronger effect = higher value. An outline of the steps:
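Vehicle-treated cultures served as reference for growth inhibition of compound-exposed mec2-1 yeast.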

A short description of test [3]: NCI Yeast Anticancer Drug Screen. Data for the sgs1 mgt1 strain (AID 161).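 Also: 0% = growth of cultures given vehicle only.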 The note with it: S. cerevisiae sgs1 mgt1 strain, stronger effect = higher value. The method, boiled down:
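Mutant yeast exposed to compound; growth scored against vehicle-only wells.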

A short description of test [4]: NCI Yeast Anticancer Drug Screen. Data for the cln2 rad14 strain (AID 165).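 Also: 0% = growth equal to vehicle treated cultures.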 The note with it: S. cerevisiae cln2 rad14 strain, stronger effect = higher value. An outline of the steps:
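Each compound was tested on cln2 rad14 yeast. Inhibition of growth was calculated against vehicle-exposed controls.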

Test [5] can be described thus: NCI Yeast Anticancer Drug Screen. Data for the bub3 strain (AID 167). The settings on record: S. cerevisiae bub3 mutant strain, stronger effect = higher value. An outline of the steps:
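Yeast carrying a defined mutation is treated with each compound, and growth is compared with that of vehicle-exposed cells to give inhibition.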

Test [6] can be described thus: NCI Yeast Anticancer Drug Screen. Data for the mlh1 rad18 strain (AID 175). The note with it: S. cerevisiae mlh1 rad18 strain growth inhibition, stronger effect = higher value. The method, boiled down:
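Vehicle-treated cultures served as the reference for growth inhibition in a yeast strain carrying DNA damage repair alterations exposed to each compound.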

The mark [7] stands for this setting: at 5.0 µM (retest, dose inferred, filed as 0.5).
Setting [8] is: at 50.0 µM (retest, dose inferred, filed as 5.0).

Drawing on PubChem BioAssay (NCI), this text covers growth inhibition for seven compounds.

Several values for one entry are separate records, joined by “and”; a condition that tells them apart may be missing. Identical values can stand only once. The panel holds about 79,000 compounds, 15% with a hit somewhere; the sample as a whole holds those more often. The source holds several records for some structures; these can differ, active in one and inactive in another. Activity calls are given as the source filed them. Rule as the data show it: active = growth inhibition above about 70%; inactive = the rest.

In the case of `O=C(CC1=Nc2nnc(CCCCCCCc3nnc4n3C(=O)C(CC(=O)c3ccc5ccccc5c3)=N4)n2C1=O)c1ccc2ccccc2c1`, the growth inhibition is 1% (inactive) in test [1] (setting [7]); 85% (active) in test [1] (setting [8]); 17.9% (inactive) in test [1] (at 50.0 µM); 1% (inactive) in test [2] (setting [7]); 92% (active) in test [2] (setting [8]); 9.85% (inactive) in test [2] (at 50.0 µM). For the same compound, the growth inhibition in test [3] (setting [7]) is -2% (inactive); in test [3] (setting [8]) it was 93% (active); in test [3] (at 50.0 µM), 18.4% (inactive); in test [4] (setting [7]), 6% (inactive); in test [4] (setting [8]), 85% (active); in test [4] (at 50.0 µM), 82.1% (active). The growth inhibition in test [5] (setting [7]) is 6% (inactive); in test [5] (setting [8]), 88% (active); in test [5] (at 50.0 µM) it was 1.75% (inactive); in test [6] (setting [7]), 3% (inactive); in test [6] (setting [8]) it was 37% (inactive); in test [6] (at 50.0 µM) it was 26.9% (inactive).
On to `O=S(=O)(O)c1ccc(-c2c3nc(c(-c4ccc(S(=O)(=O)O)cc4)c4ccc([nH]4)c(-c4ccc(S(=O)(=O)O)cc4)c4nc(c(-c5ccc(S(=O)(=O)O)cc5)c5ccc2[nH]5)C=C4)C=C3)cc1`, for which the growth inhibition in test [1] (setting [7]) was 61% (inactive) and 82% (active); in test [1] (setting [8]) it was 94% (active) and 91% (active); in test [1] (at 50.0 µM), 92.8% (active) and 94.3% (active); in test [2] (setting [7]), 72% (active) and 96% (active); in test [2] (setting [8]) it was 97% (active) and 95% (active); in test [2] (at 50.0 µM), 96.8% (active) and 87.5% (active). The growth inhibition in test [3] (setting [7]) was 74% (active) and 68% (inactive); in test [3] (setting [8]), 29% (inactive) and 51% (inactive); in test [3] (at 50.0 µM) it was 94.8% (active) and 91.8% (active); in test [4] (setting [7]), 32% (inactive) and 40% (inactive); in test [4] (setting [8]), 80% (active) and 67% (inactive); in test [4] (at 50.0 µM), 91.8% (active) and 91.4% (active). The growth inhibition in test [5] (setting [7]) is 51% (inactive) and 64% (inactive); in test [5] (setting [8]) it was 92% (active) and 83% (active); in test [5] (at 50.0 µM), 93.6% (active) and 92.8% (active); in test [6] (setting [7]) it was 74% (active) and 93% (active); in test [6] (setting [8]) it was 92% (active) and 93% (active); in test [6] (at 50.0 µM) it was 96% (active) and 91.2% (active).
In the case of `CC(C)CC(Nc1c(O)ccc2ccccc12)C(=O)O` (stereo unspecified), the growth inhibition was 24% (inactive) in test [1] (setting [7]); 98% (active) in test [1] (setting [8]); 98.8% (active) in test [1] (at 50.0 µM); 0% (inactive) in test [2] (setting [7]); 99% (active) in test [2] (setting [8]); 99.4% (active) in test [2] (at 50.0 µM). Besides, the growth inhibition was 17% (inactive) in test [3] (setting [7]); 99% (active) in test [3] (setting [8]); 99.3% (active) in test [3] (at 50.0 µM); 11% (inactive) in test [4] (setting [7]); 99% (active) in test [4] (setting [8]); 72.7% (active) in test [4] (at 50.0 µM). For the same compound, the growth inhibition in test [5] (setting [7]) was 15% (inactive); in test [5] (setting [8]) it was 99% (active); in test [5] (at 50.0 µM) it was 95.2% (active); in test [6] (setting [7]) it was 45% (inactive); in test [6] (setting [8]) it was 99% (active); in test [6] (at 50.0 µM) it was 99.3% (active).
As for `O=[N+]([O-])c1cc([N+](=O)[O-])c2ccccc2c1NS(=O)(=O)/C=C/c1ccccc1`, the growth inhibition in test [1] (setting [7]) was 5% (inactive); in test [1] (setting [8]), 54% (inactive); in test [1] (at 50.0 µM), 53% (inactive); in test [2] (setting [7]), 8% (inactive); in test [2] (setting [8]) it was 64% (inactive); in test [2] (at 50.0 µM) it was 70.7% (active). For the same compound, the growth inhibition in test [3] (setting [7]) was 16% (inactive); in test [3] (setting [8]), 47% (inactive); in test [3] (at 50.0 µM) it was 49% (inactive); in test [4] (setting [7]) it was 10% (inactive); in test [4] (setting [8]), 77% (active); in test [4] (at 50.0 µM) it was 50.4% (inactive). Moreover, the growth inhibition is 2% (inactive) in test [5] (setting [7]); 42% (inactive) in test [5] (setting [8]); 16.3% (inactive) in test [5] (at 50.0 µM); 7% (inactive) in test [6] (setting [7]); 71% (active) in test [6] (setting [8]); 44.5% (inactive) in test [6] (at 50.0 µM).
For the compound `Cc1[nH]c2ccccc2c1C1Cc2ccccc2N1` (stereo unspecified), the growth inhibition in test [1] (setting [7]) was 14% (inactive) and 19% (inactive); in test [1] (setting [8]) it was 15% (inactive) and 76% (active); in test [1] (at 50.0 µM), 37.1% (inactive) and 57.5% (inactive); in test [2] (setting [7]), 12% (inactive) and 24% (inactive); in test [2] (setting [8]), 14% (inactive) and 59% (inactive); in test [2] (at 50.0 µM) it was 36.2% (inactive) and 78.5% (active). In addition, the growth inhibition in test [3] (setting [7]) is 16% (inactive) and 25% (inactive); in test [3] (setting [8]), 14% (inactive) and 79% (active); in test [3] (at 50.0 µM) it was 46.3% (inactive) and 81.3% (active); in test [4] (setting [7]) it was 10% (inactive) and 16% (inactive); in test [4] (setting [8]) it was 6% (inactive) and 29% (inactive); in test [4] (at 50.0 µM) it was 47.4% (inactive) and 67.6% (inactive). Also, the growth inhibition is 9% (inactive) and 15% (inactive) in test [5] (setting [7]); -12% (inactive) and 76% (active) in test [5] (setting [8]); 30.6% (inactive) and 94.2% (active) in test [5] (at 50.0 µM); 15% (inactive) and 20% (inactive) in test [6] (setting [7]); 37% (inactive) and 52% (inactive) in test [6] (setting [8]); 69.7% (inactive) and 96.2% (active) in test [6] (at 50.0 µM).
Regarding `O=C(O)c1c2ccccc2nc2[nH]c(=O)[nH]c(=O)c12`, the growth inhibition in test [1] (setting [7]) was -1% (inactive); in test [1] (setting [8]) it was -3% (inactive); in test [1] (at 50.0 µM), 3.3% (inactive) and 23.4% (inactive); in test [2] (setting [7]), -2% (inactive); in test [2] (setting [8]), -2% (inactive); in test [2] (at 50.0 µM), -5.05% (inactive) and 33.4% (inactive). The growth inhibition in test [3] (setting [7]) is -6% (inactive); in test [3] (setting [8]) it was -3% (inactive); in test [3] (at 50.0 µM) it was -4.45% (inactive) and 24.3% (inactive); in test [4] (setting [7]), 0% (inactive); in test [4] (setting [8]), 6% (inactive); in test [4] (at 50.0 µM), 62.9% (inactive) and -0.85% (inactive). For the same compound, the growth inhibition in test [5] (setting [7]) was -1% (inactive); in test [5] (setting [8]) it was -5% (inactive); in test [5] (at 50.0 µM), 7.1% (inactive) and 34% (inactive); in test [6] (setting [7]), 0% (inactive); in test [6] (setting [8]), -4% (inactive); in test [6] (at 50.0 µM), -1.9% (inactive) and 15.7% (inactive).
For `O=c1cc[nH]cc1`, the growth inhibition in test [1] (setting [7]) was 2% (inactive); in test [1] (setting [8]) it was 14% (inactive); in test [1] (at 50.0 µM), 7.55% (inactive) and 26.5% (inactive); in test [2] (setting [7]) it was -3% (inactive); in test [2] (setting [8]), -7% (inactive); in test [2] (at 50.0 µM), -8.8% (inactive) and 56.6% (inactive). Moreover, the growth inhibition was -5% (inactive) in test [3] (setting [7]); 2% (inactive) in test [3] (setting [8]); 2.3% (inactive) and 16.9% (inactive) in test [3] (at 50.0 µM); 3% (inactive) in test [4] (setting [7]); 5% (inactive) in test [4] (setting [8]); 1% (inactive) and 24.7% (inactive) in test [4] (at 50.0 µM). In addition, the growth inhibition was 1% (inactive) in test [5] (setting [7]); -6% (inactive) in test [5] (setting [8]); 12.3% (inactive) and 23.3% (inactive) in test [5] (at 50.0 µM); 0% (inactive) in test [6] (setting [7]); 6% (inactive) in test [6] (setting [8]); -7.05% (inactive) and 81.5% (active) in test [6] (at 50.0 µM).
